Experimental data reported in ChEMBL document CHEMBL3988442, “University of Dundee, Small-Polar-MMV Screening Library” (2021).
For part of these data: Measured potencies and affinities stand elsewhere.

Tests used:
Set-up in all cases: scale not given: direction of the effect not stated beside the values
[1] = biological target: AMP-activated protein kinase, AMPK (Homo sapiens) (UniProt P54646+O43741+P54619+Q9UGJ0+Q9Y478+Q13131+Q9UGI9); assay: AMP-dependent Kinase enzyme assay. An in vitro enzyme assay that detects ADP turnover that is directly proportional to AMPK activity. This uses naive AMPK that is activated during the assay with MK-8722; assay type: functional; settings: 30 µM
[2] = biological target: Protein translocase subunit SecA (Escherichia coli (strain K12)) (UniProt P10408); assay: Assay to Identify E. coli SecA ATPase Inhibitors; assay type: functional; settings: 30 µM
[3] = biological target: T1, Ubiquitin-activating enzyme e1, putative (Leishmania donovani (strain BPK282A1)) (UniProt E9BSI1); assay: Leishmania donovani Ubiquitin Activating Enzyme (LdE1); assay type: functional; settings: 30 µM
T1 sequence (whole entry): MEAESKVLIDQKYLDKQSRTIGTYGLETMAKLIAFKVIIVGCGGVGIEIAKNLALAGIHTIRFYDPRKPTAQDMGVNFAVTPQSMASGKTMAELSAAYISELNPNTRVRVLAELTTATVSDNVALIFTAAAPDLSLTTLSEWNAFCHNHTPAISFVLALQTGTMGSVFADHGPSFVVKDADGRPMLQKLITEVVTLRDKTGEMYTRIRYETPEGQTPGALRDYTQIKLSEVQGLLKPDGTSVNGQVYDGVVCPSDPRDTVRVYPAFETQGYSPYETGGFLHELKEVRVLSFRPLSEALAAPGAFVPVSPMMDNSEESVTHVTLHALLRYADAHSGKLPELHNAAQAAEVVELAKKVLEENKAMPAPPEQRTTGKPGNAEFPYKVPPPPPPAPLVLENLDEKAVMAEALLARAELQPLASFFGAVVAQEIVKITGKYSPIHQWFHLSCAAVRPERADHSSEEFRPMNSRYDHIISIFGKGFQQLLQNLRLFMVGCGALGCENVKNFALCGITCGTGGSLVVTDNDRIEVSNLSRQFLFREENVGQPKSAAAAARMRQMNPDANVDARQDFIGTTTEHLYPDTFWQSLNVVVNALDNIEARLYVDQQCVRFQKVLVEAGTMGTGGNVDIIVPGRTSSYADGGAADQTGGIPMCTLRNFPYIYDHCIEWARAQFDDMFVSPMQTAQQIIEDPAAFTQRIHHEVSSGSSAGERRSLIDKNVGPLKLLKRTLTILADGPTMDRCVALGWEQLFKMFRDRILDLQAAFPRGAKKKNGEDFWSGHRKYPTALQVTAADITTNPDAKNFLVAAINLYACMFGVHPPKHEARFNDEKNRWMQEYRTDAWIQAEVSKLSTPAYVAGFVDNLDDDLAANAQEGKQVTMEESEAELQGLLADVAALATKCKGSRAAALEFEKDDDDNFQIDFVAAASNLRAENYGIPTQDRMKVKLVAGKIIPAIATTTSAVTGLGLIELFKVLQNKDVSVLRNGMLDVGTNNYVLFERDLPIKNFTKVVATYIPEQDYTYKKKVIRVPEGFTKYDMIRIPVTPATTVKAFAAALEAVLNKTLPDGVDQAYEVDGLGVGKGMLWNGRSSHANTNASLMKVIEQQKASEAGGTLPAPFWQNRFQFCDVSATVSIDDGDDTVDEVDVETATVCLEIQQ

[4] = biological target: Sialic acid-binding Ig-like lectin 9 (Homo sapiens) (UniProt Q9Y336); assay: Hs-Siglec9 ALPHAscreen SOP 20170721; settings: 10 µM
Trypanosoma cruzi = assay: Trypanosoma cruzi phosphomannomutase and mannose-1-phosphate guanylyltransferase assay; assay type: functional; settings: 10 µM
[5] = biological target: T2, Arginase-2, mitochondrial (Homo sapiens) (UniProt P78540); assay: in vitro enzyme assay to detect the production of urea directly proportional to the activity of Arginase II; assay type: functional; settings: 33.3 µM; further: in the data most compounds retested in dose-response had high values
T2 sequence (whole entry): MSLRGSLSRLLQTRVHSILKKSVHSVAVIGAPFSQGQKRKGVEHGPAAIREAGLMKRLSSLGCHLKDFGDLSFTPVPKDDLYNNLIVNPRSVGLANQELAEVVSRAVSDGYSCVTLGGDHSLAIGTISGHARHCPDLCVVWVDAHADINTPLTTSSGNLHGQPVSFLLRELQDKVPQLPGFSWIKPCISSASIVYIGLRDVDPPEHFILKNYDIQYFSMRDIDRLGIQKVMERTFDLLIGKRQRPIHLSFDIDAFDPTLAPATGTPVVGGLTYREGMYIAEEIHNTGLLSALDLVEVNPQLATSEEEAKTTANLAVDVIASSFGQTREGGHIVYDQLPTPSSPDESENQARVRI

[6] = biological target: T3, Proteasome subunit beta (Trypanosoma cruzi) (UniProt O96673); assay: Trypanosoma cruzi proteasome chymotrypsin-like activity (TcProtChymo) assay.; further: in the data most compounds retested in dose-response had high values; assay type: functional; settings: 9.37 µM
T3 sequence (whole entry): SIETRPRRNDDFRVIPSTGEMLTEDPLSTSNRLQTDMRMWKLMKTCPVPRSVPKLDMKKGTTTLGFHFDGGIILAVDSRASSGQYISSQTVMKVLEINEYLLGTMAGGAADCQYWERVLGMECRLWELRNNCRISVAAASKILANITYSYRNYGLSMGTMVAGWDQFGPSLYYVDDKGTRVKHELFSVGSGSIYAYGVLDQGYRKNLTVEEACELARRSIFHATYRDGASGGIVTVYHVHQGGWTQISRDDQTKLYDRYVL

Homo sapiens = species: Homo sapiens; assay: To identify inhibition of the IFN signalling (Jak-Stat) pathway via expression of an eGFP reporter gene under the control of an IFN-stimulated response element (ISRE) containing MxA promoter.; assay type: functional; settings: 30 µM
[7] = biological target: T4, Tyrosyl-tRNA synthetase, putative (Trypanosoma cruzi (strain CL Brener)) (UniProt Q4DSP6); assay: Trypanosoma cruzi tyrosyl tRNA synthetase (TcYRS) _High Tyrosine SOP; assay type: functional; settings: 30 µM; further: in the data most compounds retested in dose-response had high values
T4 sequence (whole entry): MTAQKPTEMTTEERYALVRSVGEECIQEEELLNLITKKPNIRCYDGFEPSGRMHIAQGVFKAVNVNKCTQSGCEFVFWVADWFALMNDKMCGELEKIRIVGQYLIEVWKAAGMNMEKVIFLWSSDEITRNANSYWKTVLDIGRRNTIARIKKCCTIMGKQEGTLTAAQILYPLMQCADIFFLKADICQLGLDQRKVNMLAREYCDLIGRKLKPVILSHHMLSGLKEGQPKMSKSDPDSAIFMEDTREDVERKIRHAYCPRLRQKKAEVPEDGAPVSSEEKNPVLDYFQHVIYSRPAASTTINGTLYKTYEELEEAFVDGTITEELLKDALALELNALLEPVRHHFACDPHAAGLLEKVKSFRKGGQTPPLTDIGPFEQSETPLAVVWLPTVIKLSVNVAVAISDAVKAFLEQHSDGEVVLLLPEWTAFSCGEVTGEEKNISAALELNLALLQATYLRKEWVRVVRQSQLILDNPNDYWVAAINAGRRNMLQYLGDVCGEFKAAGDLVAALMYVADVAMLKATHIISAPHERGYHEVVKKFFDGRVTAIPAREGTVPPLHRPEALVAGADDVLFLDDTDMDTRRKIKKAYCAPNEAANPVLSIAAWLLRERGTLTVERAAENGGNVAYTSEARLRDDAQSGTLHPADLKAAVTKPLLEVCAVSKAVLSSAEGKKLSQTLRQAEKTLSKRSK

[8] = biological target: T4, Tyrosyl-tRNA synthetase, putative (Trypanosoma cruzi (strain CL Brener)); assay: Trypanosoma cruzi tyrosyl tRNA synthetase (TcYRS) SOP; assay type: functional; settings: 30 µM
[9] = biological target: Chromo domain-containing protein 1 (Saccharomyces cerevisiae (strain ATCC 204508 / S288c) (Baker's yeast)) (UniProt P32657); assay: ScCHD-1 Enzyme Inhibition Assay; assay type: functional; settings: 30 µM; further: in the data most compounds retested in dose-response had high values
Chromo domain-containing protein 1 (Saccharomyces cerevisiae (strain ATCC 204508 / S288c) (Baker's yeast)), sequence (P32657 whole entry, the tested form may be a part): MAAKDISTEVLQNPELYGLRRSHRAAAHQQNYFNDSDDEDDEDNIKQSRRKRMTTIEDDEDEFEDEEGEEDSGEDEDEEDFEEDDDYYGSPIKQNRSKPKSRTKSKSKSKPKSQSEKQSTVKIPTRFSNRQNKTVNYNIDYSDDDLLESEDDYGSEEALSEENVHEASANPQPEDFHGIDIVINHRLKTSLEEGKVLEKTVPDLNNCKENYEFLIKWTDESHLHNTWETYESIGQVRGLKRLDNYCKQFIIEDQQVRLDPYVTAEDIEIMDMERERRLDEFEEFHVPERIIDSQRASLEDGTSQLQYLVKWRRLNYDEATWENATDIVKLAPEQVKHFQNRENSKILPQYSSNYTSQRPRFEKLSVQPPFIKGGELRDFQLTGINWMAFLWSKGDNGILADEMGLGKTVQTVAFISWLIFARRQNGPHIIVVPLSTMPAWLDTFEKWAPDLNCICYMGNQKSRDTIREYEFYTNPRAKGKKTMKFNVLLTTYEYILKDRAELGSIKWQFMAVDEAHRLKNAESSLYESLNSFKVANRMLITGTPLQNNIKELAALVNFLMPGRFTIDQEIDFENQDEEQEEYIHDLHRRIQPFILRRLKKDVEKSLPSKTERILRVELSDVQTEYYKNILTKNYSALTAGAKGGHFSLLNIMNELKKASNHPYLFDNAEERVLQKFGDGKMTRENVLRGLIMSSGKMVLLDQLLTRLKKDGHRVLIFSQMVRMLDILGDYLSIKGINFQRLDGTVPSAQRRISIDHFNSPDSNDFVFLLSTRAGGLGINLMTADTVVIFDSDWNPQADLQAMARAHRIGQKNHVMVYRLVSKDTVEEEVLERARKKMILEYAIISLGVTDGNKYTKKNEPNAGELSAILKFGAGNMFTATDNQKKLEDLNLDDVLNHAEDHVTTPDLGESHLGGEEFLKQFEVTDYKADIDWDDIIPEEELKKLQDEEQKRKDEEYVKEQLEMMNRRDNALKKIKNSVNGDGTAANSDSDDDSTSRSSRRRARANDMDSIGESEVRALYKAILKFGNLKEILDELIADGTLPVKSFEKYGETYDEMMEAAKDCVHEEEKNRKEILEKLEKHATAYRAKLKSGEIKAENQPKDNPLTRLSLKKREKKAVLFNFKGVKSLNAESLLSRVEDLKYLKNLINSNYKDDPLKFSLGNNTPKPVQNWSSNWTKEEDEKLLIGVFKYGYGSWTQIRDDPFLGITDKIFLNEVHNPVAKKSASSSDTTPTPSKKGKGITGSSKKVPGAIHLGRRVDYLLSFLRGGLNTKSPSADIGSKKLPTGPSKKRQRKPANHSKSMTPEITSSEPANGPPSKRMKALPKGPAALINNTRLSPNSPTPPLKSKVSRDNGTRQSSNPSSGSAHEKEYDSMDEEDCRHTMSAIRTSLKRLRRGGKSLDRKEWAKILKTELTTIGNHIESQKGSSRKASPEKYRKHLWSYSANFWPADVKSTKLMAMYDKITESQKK

Sialic acid-binding Ig-like lectin 9 (Homo sapiens), sequence (Q9Y336 whole entry): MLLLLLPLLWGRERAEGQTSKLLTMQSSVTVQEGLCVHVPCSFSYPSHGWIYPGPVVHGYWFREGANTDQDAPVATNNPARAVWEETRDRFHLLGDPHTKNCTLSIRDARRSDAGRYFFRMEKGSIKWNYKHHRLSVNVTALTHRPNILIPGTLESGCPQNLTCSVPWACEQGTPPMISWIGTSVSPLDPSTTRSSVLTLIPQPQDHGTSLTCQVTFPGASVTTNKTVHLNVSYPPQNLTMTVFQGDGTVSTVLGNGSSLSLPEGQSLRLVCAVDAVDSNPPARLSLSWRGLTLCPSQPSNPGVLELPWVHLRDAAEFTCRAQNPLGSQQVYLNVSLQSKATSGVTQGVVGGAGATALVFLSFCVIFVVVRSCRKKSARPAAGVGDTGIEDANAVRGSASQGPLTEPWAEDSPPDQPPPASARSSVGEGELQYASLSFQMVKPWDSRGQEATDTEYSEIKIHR
Protein translocase subunit SecA (Escherichia coli (strain K12)), sequence (P10408 whole entry): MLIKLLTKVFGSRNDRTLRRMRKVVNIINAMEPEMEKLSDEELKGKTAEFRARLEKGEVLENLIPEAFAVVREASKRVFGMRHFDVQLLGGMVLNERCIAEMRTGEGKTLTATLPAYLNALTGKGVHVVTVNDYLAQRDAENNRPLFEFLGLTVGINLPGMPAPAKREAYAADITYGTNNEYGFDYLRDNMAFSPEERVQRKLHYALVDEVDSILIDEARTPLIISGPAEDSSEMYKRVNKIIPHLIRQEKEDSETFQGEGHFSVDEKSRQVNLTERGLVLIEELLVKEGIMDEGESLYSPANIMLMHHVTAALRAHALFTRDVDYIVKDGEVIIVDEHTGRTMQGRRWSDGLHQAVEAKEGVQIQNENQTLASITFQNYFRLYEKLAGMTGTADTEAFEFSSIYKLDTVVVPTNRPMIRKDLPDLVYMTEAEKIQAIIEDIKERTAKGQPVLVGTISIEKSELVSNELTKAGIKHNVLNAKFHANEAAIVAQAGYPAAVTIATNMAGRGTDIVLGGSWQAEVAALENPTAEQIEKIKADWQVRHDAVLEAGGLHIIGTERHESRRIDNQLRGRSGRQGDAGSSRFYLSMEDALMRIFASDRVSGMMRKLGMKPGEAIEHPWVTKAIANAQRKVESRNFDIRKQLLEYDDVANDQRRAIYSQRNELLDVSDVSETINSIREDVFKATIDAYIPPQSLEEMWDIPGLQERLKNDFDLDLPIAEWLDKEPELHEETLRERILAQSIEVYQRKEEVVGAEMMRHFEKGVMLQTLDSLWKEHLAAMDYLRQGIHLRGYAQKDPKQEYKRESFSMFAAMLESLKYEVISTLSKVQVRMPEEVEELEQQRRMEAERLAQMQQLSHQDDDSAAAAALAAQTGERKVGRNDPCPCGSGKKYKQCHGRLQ

Row | Compound | Percent Effect [1] [%] | Percent Effect [2] [%] | Percent Effect [3] [%] | Percent Effect [4] [%] | Percent Effect (Trypanosoma cruzi) [%] | Percent Effect [5] [%] | Percent Effect [6] [%] | Percent Effect (Homo sapiens) [%] | Percent Effect [7] [%] | Percent Effect [8] [%] | Percent Effect [9] [%]
1 | Cc1n[nH]c(C)c1CCN(C)C(=O)c1ccc(CCC(C)(C)O)cc1 | 2.23 | – | – | – | – | – | – | – | – | – | –
2 | O=C(Cc1c(F)cccc1Cl)Nc1cc(N2CCCC2)ncn1 | 4.4 | – | – | – | – | – | – | – | – | – | –
3 | c1ccc(-c2nc(CN3CCc4c(ncn4C4CC4)C3)cs2)cc1 | – | -0.517 | 5.2 | -12.1 | -0.933 | -7.99 | 16 | 28.5 | 12.8 | 18.8 | -8.68
4 | c1cnnc(N2CCCC2CNCc2ccsc2)c1 (centres undefined) | – | -2.09 | -5.13 | -6.52 | 10.1 | 4.1 | -8.45 | 15.3 | -0.478 | 6.02 | -2.21
5 | CC(C)c1nc(C2CCCN2CCOCC2CC2)no1 (centres undefined) | 7.32 | – | – | – | – | – | – | – | – | – | –
6 | O=C(NCc1nc[nH]n1)c1cc(COc2cccc(F)c2)[nH]n1 | 2.9 | – | – | – | – | – | – | – | – | – | –
7 | CCOCC1CC2(CCN(C(=O)c3ccccn3)CC2)CO1 (centres undefined) | – | -5.71 | -1.3 | 4.48 | -0.876 | -3.64 | 9.44 | -3.04 | 1.58 | 2.56 | -2.76
8 | Cc1cc(C)cc(OCC(=O)NC2CCN(S(C)(=O)=O)CC2)c1 | – | -3.04 | 13 | -6.89 | -8.58 | -1.84 | 8.77 | 14.6 | 3.92 | 16.5 | -7.11
9 | COC(=O)c1cccn1C1CCN(CC(=O)NC2CCCCC2)CC1 | – | -0.883 | 15.6 | 8.78 | -1.31 | 3.07 | 13.5 | 2.4 | 9.8 | 21.2 | -5.06
